{"source": "paper PMC8384837", "about": "“Expanding the binding specificity for RNA recognition by a PUF domain”", "assay_in_all_cases": "yeast three-hybrid, YBZ-1, SC-Leu-His + 0.5 mM 3-AT, 4 days", "settings_in_all_cases": "tags: N-Gal4 AD-HA kept; label: inside an RPR1-promoter hybrid RNA with tandem MS2 sites; ssRNA", "key": {"[1]": {"biological_target": "PUM1 PUF domain R5-RRS (Homo sapiens, UniProt Q14671 828-1176, C1007R;Q1011S)", "sequence (Q14671 828-1176 C1007R/Q1011S)": "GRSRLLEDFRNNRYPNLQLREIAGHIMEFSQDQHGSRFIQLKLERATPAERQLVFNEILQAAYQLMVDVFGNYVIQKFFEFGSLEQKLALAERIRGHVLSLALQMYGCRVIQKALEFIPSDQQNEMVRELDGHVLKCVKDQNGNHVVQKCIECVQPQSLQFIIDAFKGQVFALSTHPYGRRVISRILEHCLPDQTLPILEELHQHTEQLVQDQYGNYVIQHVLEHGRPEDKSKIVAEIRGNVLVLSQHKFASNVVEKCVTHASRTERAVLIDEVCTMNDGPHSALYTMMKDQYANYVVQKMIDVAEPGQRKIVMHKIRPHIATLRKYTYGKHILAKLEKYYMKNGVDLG", "summary_of_the_method": "(§1)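 The interaction score is the log change in how often each variant appears, from input to selection. Frequencies came from PCR-amplified, Illumina-sequenced repeat regions of Pumilio-1 PUF domain libraries grown in strain YBZ-1 (LexA–MS2 coat fusion, HIS3 reporter) alongside matching RNA elements. Input plates were SC-Leu and selection plates were SC-Leu-His + 0.5 mM 3-AT, each for four days, and the log2 calculation used a pseudocount of 1 where a variant was absent.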"}, "[2]": {"biological_target": "PUM1 PUF domain R5-RGW (Homo sapiens, UniProt Q14671 828-1176, C1007R;R1008G;Q1011W)", "summary_of_the_method": "as §1"}, "[3]": {"biological_target": "PUM1 PUF domain R5-KGD (Homo sapiens, UniProt Q14671 828-1176, C1007K;R1008G;Q1011D)", "summary_of_the_method": "as §1"}, "[4]": {"biological_target": "PUM1 PUF domain R5-HKE (Homo sapiens, UniProt Q14671 828-1176, C1007H;R1008K;Q1011E)", "summary_of_the_method": "as §1"}, "[5]": {"biological_target": "PUM1 PUF domain R8-RWK (Homo sapiens, UniProt Q14671 828-1176, N1122R;Y1123W;Q1126K)", "summary_of_the_method": "as §1"}, "[6]": {"biological_target": "PUM1 PUF domain R8-RFH (Homo sapiens, UniProt Q14671 828-1176, N1122R;Y1123F;Q1126H)", "summary_of_the_method": "as §1"}, "[7]": {"biological_target": "PUM1 PUF domain R8-RFP (Homo sapiens, UniProt Q14671 828-1176, N1122R;Y1123F;Q1126P)", "summary_of_the_method": "as §1"}, "[8]": {"biological_target": "PUM1 PUF domain R4-RHG (Homo sapiens, UniProt Q14671 828-1176, N971R;Q975G)", "summary_of_the_method": "as §1"}, "[9]": {"biological_target": "PUM1 PUF domain R4-VPQ (Homo sapiens, UniProt Q14671 828-1176, N971V;H972P)", "summary_of_the_method": "as §1"}, "[10]": {"biological_target": "PUM1 PUF domain R3-RTW (Homo sapiens, UniProt Q14671 828-1176, C935R;R936T;Q939W)", "summary_of_the_method": "as §1"}, "[11]": {"biological_target": "T1, PUM1 PUF domain R6-CHR (Homo sapiens, UniProt Q14671 828-1176, N1043C;Y1044H;Q1047R)", "T1 sequence": "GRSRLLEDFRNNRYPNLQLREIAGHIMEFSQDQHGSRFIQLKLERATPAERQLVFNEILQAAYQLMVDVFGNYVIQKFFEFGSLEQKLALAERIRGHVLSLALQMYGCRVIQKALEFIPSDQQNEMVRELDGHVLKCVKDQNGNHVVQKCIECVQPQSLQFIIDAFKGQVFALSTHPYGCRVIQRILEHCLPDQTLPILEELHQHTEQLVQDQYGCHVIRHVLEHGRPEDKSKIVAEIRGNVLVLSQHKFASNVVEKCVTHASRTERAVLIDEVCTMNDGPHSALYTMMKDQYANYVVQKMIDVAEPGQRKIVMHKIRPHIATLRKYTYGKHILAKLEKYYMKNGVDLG", "summary_of_the_method": "as §1"}, "[12]": {"biological_target": "PUM1 PUF domain R5-MYS (Homo sapiens, UniProt Q14671 828-1176, C1007M;R1008Y;Q1011S)", "summary_of_the_method": "as §1"}, "[13]": {"biological_target": "PUM1 PUF domain R5-TRG (Homo sapiens, UniProt Q14671 828-1176, C1007T;Q1011G)", "summary_of_the_method": "as §1"}, "[14]": {"biological_target": "PUM1 PUF domain R5-GLW (Homo sapiens, UniProt Q14671 828-1176, C1007G;R1008L;Q1011W)", "summary_of_the_method": "as §1"}, "[15]": {"biological_target": "PUM1 PUF domain R4-VSL (Homo sapiens, UniProt Q14671 828-1176, N971V;H972S;Q975L)", "summary_of_the_method": "as §1"}, "[16]": {"biological_target": "T2, PUM1 PUF domain R6-VFQ (Homo sapiens, UniProt Q14671 828-1176, N1043V;Y1044F)", "T2 sequence": "T1 sequence with C216V, H217F, R220Q", "summary_of_the_method": "as §1"}, "[17]": {"biological_target": "T3, PUM1 PUF domain R6-LWQ (Homo sapiens, UniProt Q14671 828-1176, N1043L;Y1044W)", "T3 sequence": "T1 sequence with C216L, H217W, R220Q", "summary_of_the_method": "as §1"}, "[18]": {"biological_target": "PUM1 PUF domain R5-GQW (Homo sapiens, UniProt Q14671 828-1176, C1007G;R1008Q;Q1011W)", "summary_of_the_method": "as §1"}, "[19]": {"biological_target": "PUM1 PUF domain R1-KSN (Homo sapiens, UniProt Q14671 828-1176, S863K;R864S;Q867N)", "summary_of_the_method": "as §1"}, "[20]": {"biological_target": "PUM1 PUF domain R2-DWE (Homo sapiens, UniProt Q14671 828-1176, N899D;Y900W;Q903E)", "summary_of_the_method": "as §1"}}, "note": "Where a chain is given by its changes, count along the chain named.", "data": [{"sequence": "GGCUAGAACUAGUGGAUCCCCCGGCGCCCGGCGGCUCGAGCCCGGGUAAGUGUGAAUAGUCUGCAUGCCGCCGGGCGCCAUGCCUGCAGGUCGACUCUAGAAAACAUG", "values": [{"measurement": "binding signal", "setting": "[1]", "result": "1.53 log2 enrichment (interaction score)"}]}, {"sequence": "GGCUAGAACUAGUGGAUCCCCCGGCGCCCGGCGGCUCGAGCCCGGGUAAGUGUCAAUAGUCUGCAUGCCGCCGGGCGCCAUGCCUGCAGGUCGACUCUAGAAAACAUG", "values": [{"measurement": "binding signal", "setting": "[2]", "result": "2.31 log2 enrichment (interaction score)"}, {"measurement": "binding signal", "setting": "[3]", "result": "3.76 log2 enrichment (interaction score)"}, {"measurement": "binding signal", "setting": "[4]", "result": "3.67 log2 enrichment (interaction score)"}, {"measurement": "binding signal", "setting": "[1]", "result": "4.44 log2 enrichment (interaction score)"}]}, {"sequence": "GGCUAGAACUAGUGGAUCCCCCGGCGCCCGGCGGCUCGAGCCCGGGUAAGCGUAAAUAGUCUGCAUGCCGCCGGGCGCCAUGCCUGCAGGUCGACUCUAGAAAACAUG", "values": [{"measurement": "binding signal", "setting": "[5]", "result": "6.98 log2 enrichment (interaction score)"}, {"measurement": "binding signal", "setting": "[6]", "result": "4.72 log2 enrichment (interaction score)"}, {"measurement": "binding signal", "setting": "[7]", "result": "5.8 log2 enrichment (interaction score)"}]}, {"sequence": "GGCUAGAACUAGUGGAUCCCCCGGCGCCCGGCGGCUCGAGCCCGGGUAAGUGUACAUAGUCUGCAUGCCGCCGGGCGCCAUGCCUGCAGGUCGACUCUAGAAAACAUG", "values": [{"measurement": "binding signal", "setting": "[8]", "result": "4.02 log2 enrichment (interaction score)"}]}, {"sequence": "GGCUAGAACUAGUGGAUCCCCCGGCGCCCGGCGGCUCGAGCCCGGGUAAGUGUAUAUAGUCUGCAUGCCGCCGGGCGCCAUGCCUGCAGGUCGACUCUAGAAAACAUG", "values": [{"measurement": "binding signal", "setting": "[8]", "result": "4.05 log2 enrichment (interaction score)"}, {"measurement": "binding signal", "setting": "[9]", "result": "2.78 log2 enrichment (interaction score)"}]}, {"sequence": "GGCUAGAACUAGUGGAUCCCCCGGCGCCCGGCGGCUCGAGCCCGGGUAAGUGUAAUUAGUCUGCAUGCCGCCGGGCGCCAUGCCUGCAGGUCGACUCUAGAAAACAUG", "values": [{"measurement": "binding signal", "setting": "[10]", "result": "2.38 log2 enrichment (interaction score)"}]}, {"sequence": "GGCUAGAACUAGUGGAUCCCCCGGCGCCCGGCGGCUCGAGCCCGGGUAAGUGUAAAUAGUCUGCAUGCCGCCGGGCGCCAUGCCUGCAGGUCGACUCUAGAAAACAUG", "values": [{"measurement": "binding signal", "setting": "[5]", "result": "6.43 log2 enrichment (interaction score)"}, {"measurement": "binding signal", "setting": "[11]", "result": "3.81 log2 enrichment (interaction score)"}, {"measurement": "binding signal", "setting": "[6]", "result": "4.43 log2 enrichment (interaction score)"}, {"measurement": "binding signal", "setting": "[8]", "result": "2.69 log2 enrichment (interaction score)"}, {"measurement": "binding signal", "setting": "[12]", "result": "2.4 log2 enrichment (interaction score)"}, {"measurement": "binding signal", "setting": "[13]", "result": "2.68 log2 enrichment (interaction score)"}, {"measurement": "binding signal", "setting": "[14]", "result": "2.11 log2 enrichment (interaction score)"}, {"measurement": "binding signal", "setting": "[1]", "result": "2.42 log2 enrichment (interaction score)"}, {"measurement": "binding signal", "setting": "[15]", "result": "2.71 log2 enrichment (interaction score)"}, {"measurement": "binding signal", "setting": "[16]", "result": "3.65 log2 enrichment (interaction score)"}, {"measurement": "binding signal", "setting": "[17]", "result": "5.83 log2 enrichment (interaction score)"}]}, {"sequence": "GGCUAGAACUAGUGGAUCCCCCGGCGCCCGGCGGCUCGAGCCCGGGUAAGUGUUAAUAGUCUGCAUGCCGCCGGGCGCCAUGCCUGCAGGUCGACUCUAGAAAACAUG", "values": [{"measurement": "binding signal", "setting": "[18]", "result": "2.77 log2 enrichment (interaction score)"}, {"measurement": "binding signal", "setting": "[12]", "result": "3.54 log2 enrichment (interaction score)"}, {"measurement": "binding signal", "setting": "[13]", "result": "2.97 log2 enrichment (interaction score)"}, {"measurement": "binding signal", "setting": "[14]", "result": "1.6 log2 enrichment (interaction score)"}, {"measurement": "binding signal", "setting": "[1]", "result": "4.6 log2 enrichment (interaction score)"}]}, {"sequence": "GGCUAGAACUAGUGGAUCCCCCGGCGCCCGGCGGCUCGAGCCCGGGUAAGUGUAAAUCGUCUGCAUGCCGCCGGGCGCCAUGCCUGCAGGUCGACUCUAGAAAACAUG", "values": [{"measurement": "binding signal", "setting": "[19]", "result": "4.24 log2 enrichment (interaction score)"}]}, {"sequence": "GGCUAGAACUAGUGGAUCCCCCGGCGCCCGGCGGCUCGAGCCCGGGUAAGUGAAAAUAGUCUGCAUGCCGCCGGGCGCCAUGCCUGCAGGUCGACUCUAGAAAACAUG", "values": [{"measurement": "binding signal", "setting": "[16]", "result": "8.19 log2 enrichment (interaction score)"}]}, {"sequence": "GGCUAGAACUAGUGGAUCCCCCGGCGCCCGGCGGCUCGAGCCCGGGUAAGUGUAAAGAGUCUGCAUGCCGCCGGGCGCCAUGCCUGCAGGUCGACUCUAGAAAACAUG", "values": [{"measurement": "binding signal", "setting": "[20]", "result": "9.59 log2 enrichment (interaction score)"}]}]}
